The record followed here is PubChem BioAssay (NCI).

Assay [1] is described as follows: NCI Yeast Anticancer Drug Screen. Data for the rad50 strain (AID 155).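 Note: 0% = growth of vehicle-only cultures of the same strain.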 Conditions: S. cerevisiae rad50 strain growth inhibition; at 50.0 µM; stronger effect = higher value. The procedure, abridged:
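Genetically altered yeast (DNA repair pathway); compound treatment; growth inhibition vs vehicle ctrl.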

A short description of assay [2]: NCI Yeast Anticancer Drug Screen. Data for the mec2-1 strain (AID 157). Conditions: S. cerevisiae mec2-1 strain, at 50.0 µM, stronger effect = higher value. The procedure, abridged: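 Test agents were screened against the mec2-1 yeast strain, with defined DNA repair or cell cycle alteration. Growth was scored as inhibition against vehicle-only controls.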
A short description of assay [3]: NCI Yeast Anticancer Drug Screen. Data for the sgs1 mgt1 strain (AID 161).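 Note: 0% = growth of cultures given vehicle only.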 As to conditions: S. cerevisiae sgs1 mgt1 strain, at 50.0 µM, stronger effect = higher value. The procedure, abridged: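 Mutant yeast exposed to compound; growth scored against vehicle-only wells.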
Assay [4] in a line: NCI Yeast Anticancer Drug Screen. Data for the cln2 rad14 strain (AID 165).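 Note: 0% = growth equal to vehicle treated cultures.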 As to conditions: S. cerevisiae cln2 rad14 strain, at 50.0 µM, stronger effect = higher value. The procedure, abridged: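 Growth of compound-exposed yeast (cln2 rad14 genotype) measured and expressed as inhibition relative to vehicle.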
Assay [5] can be described thus: NCI Yeast Anticancer Drug Screen. Data for the bub3 strain (AID 167). Conditions: S. cerevisiae bub3 mutant strain, at 50.0 µM, stronger effect = higher value. The procedure, abridged: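 Yeast carrying a defined mutation is treated with each compound, and growth is compared with that of vehicle-exposed cells to give inhibition.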
Assay [6] in a line: NCI Yeast Anticancer Drug Screen. Data for the mlh1 rad18 strain (AID 175). Conditions: S. cerevisiae mlh1 rad18 strain growth inhibition; at 50.0 µM; stronger effect = higher value. The procedure, abridged:
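In this whole-cell yeast screen, a strain with altered DNA damage repair is challenged with compound, and its growth is measured against matched vehicle-treated controls.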

Where “and” joins values, the source holds several entries; their conditions need not be identical. Equal values may be shown once. About 79,000 compounds went through this panel and 15% of them were active in at least one assay; those are over-represented in the sample as a whole. Unmarked numbers belong to inactive results. Calls of active or inactive are those of the source. Cut-off read from the data, not from the text of the source: active = growth inhibition above about 70%; inactive = the rest.

Take `CN1CCc2cc3c(cc2C1)OCO3`: the growth inhibition in assay [1] was -22.9% and -14.8%; in assay [2], 2.5% and -16.9%; in assay [3], -12.9% and 8.55%; in assay [4] it was -22.6% and 7.65%; in assay [5], -5.85% and 2.45%; in assay [6], -17.9% and 28.6%.
Consider `C[n+]1cccc(C2CCC[N+]2(C)C)c1` (stereo not drawn), for which the growth inhibition is 4.4% in assay [1]; 7.85% in assay [2]; 8.15% in assay [3]; -10.9% in assay [4]; -9% in assay [5]; -4.6% in assay [6].
As for `CN(C)C(=O)Sc1c(Cl)cc(S(=O)(=O)F)cc1[N+](=O)[O-]`, the growth inhibition in assay [1] was 22.9%; in assay [2], 19.1%; in assay [3] it was 27.9%; in assay [4], 29.9%; in assay [5], 8.9%; in assay [6] it was 20.6%.
As for `COc1ccc(C[C@@H]2NC[C@@H](O)[C@@H]2OC(C)=O)cc1`, the growth inhibition in assay [1] was 91.3% (active); in assay [2] it was 93.2% (active); in assay [3], 93.2% (active); in assay [4] it was 91.8% (active); in assay [5] it was 92.2% (active); in assay [6], 91.3% (active).
For `CNC(=O)Oc1ccccc1C(N)=O`, the growth inhibition in assay [1] is 10.4%; in assay [2], -1.8%; in assay [3], -14.8%; in assay [4], -46.8%; in assay [5], -4.55%; in assay [6], 7.3%.
Take `COCCCCCC(=O)CP(=O)(OC)OC`: the growth inhibition in assay [1] is -7.15%; in assay [2], -1.4%; in assay [3], -1.2%; in assay [4], -12.9%; in assay [5], -6.4%; in assay [6] it was 8.95%.
On to `Cc1cc(Cl)ccc1OCCCC(=O)O`, for which the growth inhibition in assay [1] is 28.4%; in assay [2], 16.2%; in assay [3], 41.5%; in assay [4], 21%; in assay [5], 47.1%; in assay [6], 15.4%.
Take `O=C1C=CC(=Nc2cc(Cl)c(O)c(Cl)c2)C=C1`: the growth inhibition in assay [1] was 26.6%; in assay [2], 42.5%; in assay [3], 32.5%; in assay [4], 20.1%; in assay [5], 31.1%; in assay [6], 42.8%.
Regarding `CN(C)c1ccc2c(c1)Cc1ccccc1-2`, the growth inhibition is 1% in assay [1]; -8.65% in assay [2]; 18.2% in assay [3]; -24.1% in assay [4]; 44% in assay [5]; -25.8% in assay [6].
With `CNC(=O)Oc1ccc2c(C)cc(=O)oc2c1`, the growth inhibition in assay [1] was 21.1%; in assay [2], 0.2%; in assay [3], 4.55%; in assay [4], -27%; in assay [5], 17.2%; in assay [6], 15.3%.
On to `OCC(Br)(Br)Br`, for which the growth inhibition is 44.4% in assay [1]; -4.3% in assay [2]; 19.5% in assay [3]; 3.7% in assay [4]; -2.55% in assay [5]; 27.9% in assay [6].
On to `CCC(=O)c1ccc(C)cc1`, for which the growth inhibition was -11.5% in assay [1]; 1.2% in assay [2]; -10.4% in assay [3]; -16.7% in assay [4]; 4.2% in assay [5]; -3.45% in assay [6].
On to `Clc1cc[c]([Sn]([Cl])([c]2ccc(Cl)cc2)[c]2ccc(Cl)cc2)cc1`, for which the growth inhibition in assay [1] was 98.5% (active); in assay [2], 98.5% (active); in assay [3] it was 98.8% (active); in assay [4] it was 97.7% (active); in assay [5], 97.5% (active); in assay [6] it was 98.3% (active).
As for `O=C(NP(=O)(N1CC1)N1CC1)c1cc(I)ccc1I`, the growth inhibition in assay [1] is -2.1%; in assay [2], -1.7%; in assay [3] it was 1.25%; in assay [4], -27.7%; in assay [5], 12.9%; in assay [6], -14.3%.
Take `CC([NH-])C[NH-].CC([NH-])C[NH-].[Co].[NH2-].[NH2-]` (stereo not drawn): the growth inhibition in assay [1] was -10%; in assay [2] it was -6.5%; in assay [3], 6.15%; in assay [4], -41.2%; in assay [5], 35.2%; in assay [6], 18.4%.
As to `[Cl][Sn]([Cl])([c]1ccccc1)[c]1ccccc1.c1ccncc1`, the growth inhibition was 96.8% (active) in assay [1]; 98.8% (active) in assay [2]; 98.8% (active) in assay [3]; 97.5% (active) in assay [4]; 98.1% (active) in assay [5]; 97.7% (active) in assay [6].
Take `CN1C2CCC1CC(=O)C2`: the growth inhibition in assay [1] was -14.6%; in assay [2] it was -48.2%; in assay [3], -32.6%; in assay [4], -8.35%; in assay [5], -29.9%; in assay [6], -27.4%.
For the compound `C=COC(=O)NC(C(=O)O)C(C)CC` (stereo not drawn), the growth inhibition in assay [1] is 43.1%; in assay [2], 18.6%; in assay [3], 44.4%; in assay [4], 24.9%; in assay [5], -5.35%; in assay [6], 34.9%.
Consider `CC(C)OC(=O)C(C)Br` (stereo not drawn), for which the growth inhibition is -0.1% in assay [1]; -3.05% in assay [2]; -8.35% in assay [3]; 3% in assay [4]; 3.1% in assay [5]; 1.15% in assay [6].
Regarding `ClC1CC2OC(Cl)CC2O1` (stereo not drawn), the growth inhibition in assay [1] was 5.2%; in assay [2] it was 1.05%; in assay [3], -19.1%; in assay [4], -20.9%; in assay [5], 0.4%; in assay [6] it was 1.15%.
For the compound `[CH3][Sn]([CH3])([CH3])[O]C(=O)CNC(=O)c1ccccc1`, the growth inhibition in assay [1] was -8.55%; in assay [2], -4.1%; in assay [3], -2.3%; in assay [4] it was 27.9%; in assay [5], 4.25%; in assay [6], -0.3%.
Regarding `O=C(OCC1CCCN2CCCCC12)c1cccnc1` (stereo not drawn), the growth inhibition in assay [1] was 7.7%; in assay [2] it was -10.8%; in assay [3], -28.3%; in assay [4], 14.9%; in assay [5] it was -8.5%; in assay [6], -25.3%.
For the compound `C1CN([PH+](N2CC2)N2CC2)CCO1.C1CN([PH+](N2CC2)N2CC2)CCO1.[I][Pd][I]`, the growth inhibition is 3.9% in assay [1]; 6.7% in assay [2]; -5.7% in assay [3]; -8.05% in assay [4]; 0% in assay [5]; -4.4% in assay [6].
